# Compound activity deposited in PubChem by National Center for Advancing Translational Sciences (NCATS).
# TDP1 cell CPT – DT40-hTDP1 cell growth loss with CPT; chicken DT40 Tdp1-/-;hTDP1 cells + 20 nM CPT, ATP luminescence, 48 h; Potency, µM (series often up to 46.2 µM), actives largely listed as inhibitors; hit rate 12% among 420,000; further: nearly all actives have a fitted effect of over 55% in size
#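 Chicken DT40 Tdp1-/- cells stably complemented with human TDP1 were seeded at 400 cells/well in medium containing 20 nM camptothecin, exposed to pin-transferred compounds, and grown at 37 °C for at least 48 hr. Viability was read as ATP luminescence.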
# DT40 TDP1 no CPT – qHTS for Inhibitors of human tyrosyl-DNA phosphodiesterase 1 (TDP1): qHTS in cells in absence of CPT; DT40 Tdp1-/- hTDP1 cells, no CPT, ATP luminescence, 48 h; Potency, µM (highest dose often 46.2 µM), hits mostly inhibitors; hit rate 15% among 420,000; AID 686978, 2013; further: nearly all actives have a fitted effect of over 55% in size
#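 Seeded 400 DT40-hTDP1 cells/well (vehicle DMSO, no 20 nM CPT); pinned compounds; ≥48 hr at 37 °C; CellTiter-Glo luminescence as viability measure.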
# HT1080NT lethal – kills 2HG-producing HT-1080-NT fibrosarcoma cells | Potency, µM (highest dose often 46.1 µM), actives largely listed as cytotoxic | AID 686970 | hit rate 1.6% among 360,000 | HT-1080-NT fibrosarcoma viability, CellTiter-Glo ATP luminescence, 48 h;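 further: NT is the 2HG producing partner of a matched IDH1 knockdown line; nearly all actives have a fitted effect of over 55% in size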
#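 HT-1080-NT; 750 cells/well; 5% FBS RPMI; 48 h compound, 37 degrees C; CellTiter-Glo luminescence; curve fitting and curve-class assignment.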
# IL1B secr inh – blocks inflammasome-driven IL-1 beta release | THP-1 LPS/ATP IL-1B secretion, AlphaLISA, 16 h; stronger effect = lower value | hit rate 4.7% among 360,000 | activity change, % at 57.5 µM | AID 743279; in the data active means activity change below about -50%; inconclusive means mostly about -30% to -49%
#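 Secreted IL-1B measured by AlphaLISA bead assay after 16 h compound exposure of THP-1 cells; compounds (final up to 57.5 uM) added 1 h before LPS (250 ng/mL) and ATP (1.25 mM) stimulation; lower signal means less secretion.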
# HT1080 IDH1KD tx – HT-1080 IDH1 knockdown cell toxicity (counter line) | HT-1080 IDH1 knockdown viability, ATP luminescence, 48 h | Potency, µM (top dose mostly 46.1 µM), most hits filed as cytotoxic | hit rate 2% among 360,000 | AID 686971
#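 In this qHTS, HT-1080 cells depleted of IDH1 are exposed for 48 h at 37 °C to compound titrations. Toxicity is scored from CellTiter-Glo luminescence, with DMSO as full viability and medium alone as none.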
# Hits are given with their value; 0 = inactive; ? = inconclusive; - = no result shown; [ ] = another dose, or the depositor's remark. Sampled rows, rich in hits. Any-hit rate of the full collection: about 19%. Unless noted, the call rests on the fitted dose curve; in most records, active means well fitted curve in the direction sought with a large enough effect; inconclusive means small, poorly fitted or top-dose-only effect, or another doubt; inactive means no such curve, though single readings can be large; an effect the other way counts as inactive or inconclusive.
SMILES,TDP1 cell CPT,DT40 TDP1 no CPT,HT1080NT lethal,IL1B secr inh,HT1080 IDH1KD tx
COc1cccc(Nc2nc(-c3sc(NC(=O)CC(C)C)nc3C)cs2)c1,13µM,23µM,0,0,0
Cc1ccc(CN2C(=O)C(=O)c3cc(C)ccc32)cc1,0.581µM,0.651µM,0,0,0
COc1ccc(-c2noc(CSc3nnc(-c4ccncc4)n3-c3ccc(F)cc3)n2)cc1OC,?,?,?,?,0[9.24 µM]
CSc1nccc(Oc2ccc(C#N)cc2)n1,0,0,0,0,0
COC(=O)c1sccc1NC(=O)Nc1cccc(F)c1,0,0,0,0,0
CCCCc1nnc(SCC(=O)Nc2nccs2)n1C,0,0,0,0,0
CS(=O)(=O)N(CC(=O)N1CCCC1)C1CCCCC1,0,0,0,0,0
CC(C)(C)c1cc(NC(=O)c2cccs2)no1,?,0,0,-51,0
O=C(Nc1nnc(S(=O)(=O)N2CCCCC2)s1)c1cccc(Br)c1,23µM,15µM,0,0,0
COc1nc(Nc2ccc(OC)c(Cl)c2)nc(OC)n1,0,?,0,0,0
Nc1ccc(C(=O)CC(=O)Nc2ccc(Cl)cc2)cc1,0,0,0,0,0
Cc1ccc(Nc2nc(N)c([N+](=O)[O-])c(N3CCC(C)CC3)n2)cc1C,?,?,0,-80,0
Clc1cccc(OCCn2cncn2)c1Cl,0,0,0,0,0
Cc1ccc(OCCCSc2ncccn2)cc1C,0,0,0,0,0
O=C(OCCc1cc2ccccc2c(=O)o1)c1ccc(C(F)(F)F)cc1,0,0,0,0,0
CCNC(=O)C1(C)CCN(C(=O)c2ccc(-c3ccccc3)cc2)C1 (stereo not drawn),16µM,?,0,0,0
COCCN1C(=O)CN(S(C)(=O)=O)CC1(C)C(=O)Nc1c(C)cccc1C (stereo not drawn),0,0,0,0,0
COc1ccccc1CNS(=O)(=O)c1c(C)cc(C)cc1C,?,?,0,0,0
COc1cccc(CN(CCC(C)C)S(=O)(=O)c2cc(Br)ccc2Br)c1,18µM,16µM,0,0,0
NS(=O)(=O)c1ccc(NC(=O)CN2CCN(S(=O)(=O)c3ccc(F)cc3)CC2)cc1,21µM,21µM,0,0,0
CC1(C(=O)NCc2ccccc2)CN(S(C)(=O)=O)CC(=O)N1CCc1c[nH]c2ccccc12 (stereo not drawn),13µM,0,0,0,0
CCn1ncc(CN2CCC(C(=O)Nc3cccc(-c4cccc(F)c4)c3)CC2)c1C,?,6.5µM,0,0,?
CCOc1ccc(NC(=O)Cn2cc(C(=O)c3ccc(C)c(C)c3)c(=O)c3cc(OC)c(OC)cc32)cc1,0,0,-,-,-
CCOc1ccc(/C=N/NC(=O)c2cc3c(OC)cccc3[nH]2)cc1,18µM,23µM,?,?,?
COc1ccc(CN(C)C(C)C(=O)Nc2ccc(S(=O)(=O)N3CCCCC3)cc2)c(OC)c1 (stereo not drawn),?,?,0,?,0
SMILES,TDP1 cell CPT,DT40 TDP1 no CPT,HT1080NT lethal,IL1B secr inh,HT1080 IDH1KD tx
CCCCN1C2CCCC1CC(NC(=O)c1cccc(OC)c1)C2 (stereo not drawn),0,0,0,0,0
O=C(CCCn1c(=O)[nH]c2ccccc2c1=O)Nc1ccc(F)cc1,0,0,0,0,0
Nc1ncnc(Oc2ccccc2F)c1[N+](=O)[O-],0,0,0,-89.0,0
Cc1cc(OCCCCOc2ccc(S(N)(=O)=O)c(C)c2)ccc1S(N)(=O)=O,18µM,?,0,0,0
Cc1ccc(Cl)c(OCCCCN(C)Cc2ccccc2)c1,?,?,?,-57,?
COc1cccc2c(=O)n(CC(=O)NCCc3ccccc3)ccc12,0,0,0,0,0
Cc1oc2ncn(CC(C)C)c(=O)c2c1C(=O)NCc1cccc(Cl)c1,16µM,16µM,-,-,-
COc1ccc(CN(Cc2cc3cc4c(cc3[nH]c2=O)OCO4)C(=O)NC2CCCCC2)cc1,18µM,23µM,0,0,0
COC(=O)c1sc(=S)n(-c2ccccc2OC)c1N,0,0,0,0,0
Cn1c(SCC(=O)c2ccc(O)c(O)c2)nnc1-c1ccccc1,?,?,0,0,0
Cc1ccc(CNC(=O)C2CCCN(c3nnc(-n4c(C)ccc4C)s3)C2)cc1 (stereo not drawn),?,18µM,-,-,-
Cc1cccc(NC(=O)Cc2coc3ccc4ccccc4c23)n1,10µM,16µM,?,0,7.1µM
Clc1ccc(-c2nnc(CSc3nnc(-c4cccs4)n3Cc3ccccc3)o2)cc1,6.5µM,2.9µM,0,0,?
CCCCN1C(=O)C(C(=O)OCc2ccccc2)CC2=C1CCCC2=O (stereo not drawn),0,0,0,0,0
COC(=O)c1cc(S(=O)(=O)NCCc2ccc(Cl)cc2)c[nH]1,18µM,12µM,0,0,0
COc1ccc(-c2csc(NC(=O)C3CSC4(C)CCC(=O)N34)n2)c(OC)c1 (stereo not drawn),?,23µM,0,-71,0
COC(=O)C1CCN(CCCOc2ccc(CN3CCN(c4ccc([N+](=O)[O-])cc4)CC3)cc2)CC1,0,21µM,?,0,?
Cc1cc(OCC(=O)Nc2ccc(CN3CCOCC3)cc2)c2c(C)cc(=O)oc2c1,18µM,12µM,0,0,0
CCOc1ccc(C(=O)c2cn(CC(=O)Nc3cc(OC)ccc3OC)c3cc(OC)c(OC)cc3c2=O)cc1,23.1µM,16.4µM,-,-,-
O=C(O)C1=CCC(c2ccc(Cl)c(Cl)c2)N(S(=O)(=O)c2ccc(F)cc2)C1c1cccc(F)c1 (stereo not drawn),0,0,?,0,0
Cc1cccn2c(=O)c3cc(C#N)c(=NC(=O)c4ccco4)n(Cc4ccco4)c3nc12,0,?,0,0,?
O=C(c1ccc2c(c1)OCCO2)N1CCN(c2nc(-c3cccs3)nc3ccccc23)CC1,11µM,11µM,0,-,0
COc1ccc2nc3sc(C(=O)N4CCN(c5ccc(F)cc5)CC4)cc3cc2c1,0,0,-,-,-
CCC(=O)Nc1ccc(Br)cn1,0,0,?,0,0
CC(=O)Nc1ccc(SCC(=O)N2CCN(S(=O)(=O)c3ccccc3)CC2)cc1,0,?,0,0,0
C[C@H](NC(=O)c1ccco1)C(=O)NNC(=O)COc1cccc(C(F)(F)F)c1,0,0,0,0,0
Cc1ccc(Nc2c(-c3ccc(N4CCOCC4)cc3)nc3ccc(Cl)cn23)cc1,0,0,-,-,-
CCCCC(=O)Nc1cccc(-c2nnc(-c3ccccc3)o2)c1,23µM,23µM,?,?,?
